Test in all cases: DAPPL (digital affinity profiling via proximity ligation, sequencing); 10 mM Tris-HCl pH 7.5, 50 mM NaCl, 1 mM DTT, 4% glycerol, room temperature, 30 min; GST-TFs on glutathione beads, 16-mer random dsDNA library, 0.1% formaldehyde crosslink after washing; high values mean tight binding
In one test the target is T1, FLI1 (Homo sapiens, UniProt Q01543 1-452).
T1 sequence: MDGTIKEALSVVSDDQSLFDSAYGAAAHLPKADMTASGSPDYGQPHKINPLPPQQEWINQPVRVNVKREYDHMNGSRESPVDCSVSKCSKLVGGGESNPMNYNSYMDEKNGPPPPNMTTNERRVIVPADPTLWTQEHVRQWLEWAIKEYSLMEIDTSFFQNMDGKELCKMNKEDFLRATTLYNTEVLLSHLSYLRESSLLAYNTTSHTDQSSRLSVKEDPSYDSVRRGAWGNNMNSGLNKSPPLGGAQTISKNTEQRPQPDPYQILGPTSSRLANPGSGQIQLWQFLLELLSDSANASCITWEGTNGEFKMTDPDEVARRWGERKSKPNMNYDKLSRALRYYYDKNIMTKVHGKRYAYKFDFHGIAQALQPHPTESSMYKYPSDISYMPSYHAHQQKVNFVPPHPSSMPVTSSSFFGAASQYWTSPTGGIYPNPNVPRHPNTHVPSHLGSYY
The settings on record: protein: recombinant; tags: N-terminal GST; dsDNA, one strand shown. The procedure, abridged:
(§1)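 Sequencing on an Illumina NextSeq500 followed washing, crosslinking with 0.1% formaldehyde, proximity ligation (BsaI/T4 ligase, 1 h, 37 °C) and PCR amplification of pools that had been incubated for 30 min at room temperature with 200 nmole of a random double-stranded 16-mer DNA library in Tris/NaCl/DTT/glycerol buffer. Each pool held DNA-barcoded human transcription factors, expressed in yeast as GST fusions and captured on glutathione beads, plus a tag-only sample. Binding signal is a hexamer's read frequency for a factor divided by its frequency in the tag-only sample.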

For a further test, the target named is T2, ELK1 (Homo sapiens, UniProt P19419 1-428).
T2 sequence: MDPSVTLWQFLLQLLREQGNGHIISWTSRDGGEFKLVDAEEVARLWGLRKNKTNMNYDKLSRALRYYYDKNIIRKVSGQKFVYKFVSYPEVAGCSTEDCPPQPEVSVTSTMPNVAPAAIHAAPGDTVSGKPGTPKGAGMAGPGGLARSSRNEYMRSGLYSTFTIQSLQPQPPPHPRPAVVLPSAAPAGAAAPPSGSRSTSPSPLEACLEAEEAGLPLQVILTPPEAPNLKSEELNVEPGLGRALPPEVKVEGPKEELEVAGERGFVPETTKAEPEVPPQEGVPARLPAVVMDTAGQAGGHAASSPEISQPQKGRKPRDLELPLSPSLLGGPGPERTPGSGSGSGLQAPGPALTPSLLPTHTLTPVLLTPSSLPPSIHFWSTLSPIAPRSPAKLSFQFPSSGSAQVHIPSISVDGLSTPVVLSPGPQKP
To be noted: protein: recombinant; tags: N-terminal GST; dsDNA, one strand shown. The essentials:
as §1

In a further test the target is T3, GABPA (Homo sapiens, UniProt Q06546 1-454).
T3 sequence: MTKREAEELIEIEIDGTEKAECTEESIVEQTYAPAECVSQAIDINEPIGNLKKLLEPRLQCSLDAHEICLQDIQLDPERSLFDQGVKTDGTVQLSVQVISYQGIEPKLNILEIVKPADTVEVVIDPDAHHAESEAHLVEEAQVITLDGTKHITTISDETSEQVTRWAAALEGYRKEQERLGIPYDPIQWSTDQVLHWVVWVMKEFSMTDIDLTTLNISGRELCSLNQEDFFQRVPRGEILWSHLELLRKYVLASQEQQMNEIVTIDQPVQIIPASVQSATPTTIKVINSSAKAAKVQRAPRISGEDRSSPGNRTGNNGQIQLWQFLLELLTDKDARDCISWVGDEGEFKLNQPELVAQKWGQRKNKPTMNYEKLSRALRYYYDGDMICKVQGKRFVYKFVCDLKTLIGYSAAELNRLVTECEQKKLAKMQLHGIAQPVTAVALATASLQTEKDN
To be noted: protein: recombinant; tags: N-terminal GST; dsDNA, one strand shown. The procedure, abridged:
as §1

In the next test the target is T4, ERG (Homo sapiens, UniProt P11308 1-479).
T4 sequence: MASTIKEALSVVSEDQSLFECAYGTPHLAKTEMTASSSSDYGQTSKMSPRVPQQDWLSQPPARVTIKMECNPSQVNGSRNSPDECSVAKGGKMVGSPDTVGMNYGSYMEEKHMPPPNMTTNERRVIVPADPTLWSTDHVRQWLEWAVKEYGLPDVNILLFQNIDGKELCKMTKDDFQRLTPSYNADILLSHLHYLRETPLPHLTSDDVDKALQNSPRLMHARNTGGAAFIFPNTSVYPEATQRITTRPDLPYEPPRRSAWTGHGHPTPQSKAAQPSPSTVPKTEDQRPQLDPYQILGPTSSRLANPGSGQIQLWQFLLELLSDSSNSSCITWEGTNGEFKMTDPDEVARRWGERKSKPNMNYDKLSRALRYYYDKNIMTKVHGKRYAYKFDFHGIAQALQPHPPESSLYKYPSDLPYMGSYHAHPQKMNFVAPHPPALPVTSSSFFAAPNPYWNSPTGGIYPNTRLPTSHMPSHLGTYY
The settings on record: protein: recombinant; tags: N-terminal GST; dsDNA, one strand shown. The essentials: as §1

A further test addresses ELF1 (Homo sapiens, UniProt P32519 1-619). To be noted: protein: recombinant; tags: N-terminal GST; dsDNA, one strand shown. The essentials: as §1
A further test deals with T5, EHF (Homo sapiens, UniProt Q9NZC4 1-300).
T5 sequence: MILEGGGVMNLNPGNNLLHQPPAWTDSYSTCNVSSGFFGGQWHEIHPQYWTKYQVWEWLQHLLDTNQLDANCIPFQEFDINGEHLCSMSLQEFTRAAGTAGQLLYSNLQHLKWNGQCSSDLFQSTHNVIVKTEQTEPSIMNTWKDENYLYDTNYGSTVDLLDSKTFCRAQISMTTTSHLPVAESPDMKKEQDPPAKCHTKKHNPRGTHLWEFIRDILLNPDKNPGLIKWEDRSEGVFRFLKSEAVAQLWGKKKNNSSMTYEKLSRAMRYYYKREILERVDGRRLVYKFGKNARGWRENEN
To be noted: protein: recombinant; tags: N-terminal GST; dsDNA, one strand shown. The procedure, abridged:
as §1

The target in a further test is SPI1 (Homo sapiens, UniProt P17947 1-270). The settings on record: protein: recombinant; tags: N-terminal GST; dsDNA, one strand shown. The essentials:
as §1

For a further test, the target named is SPIB (Homo sapiens, UniProt Q01892 1-262). To be noted: protein: recombinant; tags: N-terminal GST; dsDNA, one strand shown. The essentials:
as §1

A further test deals with T6, FEV (Homo sapiens, UniProt Q99581 1-238).
T6 sequence: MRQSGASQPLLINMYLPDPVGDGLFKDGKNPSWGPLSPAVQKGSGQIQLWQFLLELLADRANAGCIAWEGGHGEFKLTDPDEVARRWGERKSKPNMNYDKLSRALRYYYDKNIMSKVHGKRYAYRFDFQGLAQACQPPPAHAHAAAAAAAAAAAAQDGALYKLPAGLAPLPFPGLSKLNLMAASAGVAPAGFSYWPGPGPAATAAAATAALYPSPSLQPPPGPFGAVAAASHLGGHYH
The settings on record: protein: recombinant; tags: N-terminal GST; dsDNA, one strand shown. The essentials: as §1

The target in a further test is ETV5 (Homo sapiens, UniProt P41161 1-510). To be noted: protein: recombinant; tags: N-terminal GST; dsDNA, one strand shown. The essentials: as §1
The target in a further test is HSF1 (Homo sapiens, UniProt Q00613 1-529). To be noted: protein: recombinant; tags: N-terminal GST; chain copies: 3; dsDNA, one strand shown. The essentials: as §1
For another test, the target named is T7, SPIC (Homo sapiens, UniProt Q8N5J4 1-248).
T7 sequence: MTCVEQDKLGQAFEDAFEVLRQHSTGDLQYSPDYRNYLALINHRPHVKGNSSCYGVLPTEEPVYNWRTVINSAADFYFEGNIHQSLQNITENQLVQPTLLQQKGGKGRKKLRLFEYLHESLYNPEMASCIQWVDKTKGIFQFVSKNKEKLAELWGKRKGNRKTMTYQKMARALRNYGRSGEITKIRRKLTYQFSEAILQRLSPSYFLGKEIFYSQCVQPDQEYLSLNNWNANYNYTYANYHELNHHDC
To be noted: protein: recombinant; tags: N-terminal GST; dsDNA, one strand shown. The procedure, abridged: as §1

The next test addresses ELF4 (Homo sapiens, UniProt Q99607 1-663). To be noted: protein: recombinant; tags: N-terminal GST; dsDNA, one strand shown. The essentials: as §1
The target in a further test is T8, ELK4 (Homo sapiens, UniProt P28324-2 1-405).
T8 sequence: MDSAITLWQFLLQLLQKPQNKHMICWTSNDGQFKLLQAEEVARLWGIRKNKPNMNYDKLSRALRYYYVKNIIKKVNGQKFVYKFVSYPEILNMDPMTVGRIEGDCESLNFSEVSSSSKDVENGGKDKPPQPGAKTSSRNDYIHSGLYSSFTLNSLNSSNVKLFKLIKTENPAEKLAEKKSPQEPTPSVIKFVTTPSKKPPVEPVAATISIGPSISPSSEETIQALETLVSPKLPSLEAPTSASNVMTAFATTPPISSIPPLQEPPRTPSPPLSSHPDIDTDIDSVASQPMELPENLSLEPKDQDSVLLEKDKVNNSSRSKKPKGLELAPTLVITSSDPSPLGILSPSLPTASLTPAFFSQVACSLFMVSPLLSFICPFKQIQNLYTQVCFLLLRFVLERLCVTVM
The settings on record: protein: recombinant; tags: N-terminal GST; dsDNA, one strand shown. The essentials:
as §1

The target in a further test is T9, ETV2 (Homo sapiens, UniProt O00321 1-342).
T9 sequence: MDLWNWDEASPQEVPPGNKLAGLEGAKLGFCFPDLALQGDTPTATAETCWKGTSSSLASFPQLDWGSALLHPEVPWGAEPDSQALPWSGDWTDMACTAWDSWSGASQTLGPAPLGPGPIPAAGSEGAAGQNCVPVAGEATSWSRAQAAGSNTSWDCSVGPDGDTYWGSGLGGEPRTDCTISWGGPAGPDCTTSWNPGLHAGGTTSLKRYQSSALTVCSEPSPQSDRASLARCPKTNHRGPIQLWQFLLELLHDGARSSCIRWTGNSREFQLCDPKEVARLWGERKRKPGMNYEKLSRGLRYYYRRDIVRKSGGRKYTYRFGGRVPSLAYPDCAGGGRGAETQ
To be noted: protein: recombinant; tags: N-terminal GST; dsDNA, one strand shown. The essentials:
as §1

For another test, the target named is T10, ELF3 (Homo sapiens, UniProt P78545 1-371).
T10 sequence: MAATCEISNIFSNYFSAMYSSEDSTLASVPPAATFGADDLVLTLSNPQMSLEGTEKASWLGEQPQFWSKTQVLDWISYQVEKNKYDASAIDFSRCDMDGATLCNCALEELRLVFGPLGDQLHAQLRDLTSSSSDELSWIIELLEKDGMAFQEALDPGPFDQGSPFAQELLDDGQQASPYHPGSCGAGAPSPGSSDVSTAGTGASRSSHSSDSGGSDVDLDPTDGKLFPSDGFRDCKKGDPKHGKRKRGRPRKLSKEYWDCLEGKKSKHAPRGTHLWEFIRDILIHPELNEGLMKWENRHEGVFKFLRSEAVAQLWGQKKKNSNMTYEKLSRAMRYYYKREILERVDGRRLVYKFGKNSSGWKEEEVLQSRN
To be noted: protein: recombinant; tags: N-terminal GST; dsDNA, one strand shown. The essentials:
as §1

In a further test the target is CRX (Homo sapiens, UniProt O43186 1-299). The settings on record: protein: recombinant; tags: N-terminal GST; dsDNA, one strand shown. The essentials: as §1
The target of another test is ETV1 (Homo sapiens, UniProt P50549 1-477). The settings on record: protein: recombinant; tags: N-terminal GST; dsDNA, one strand shown. The procedure, abridged:
as §1

Sequence of ELF4 (Q99607 whole entry): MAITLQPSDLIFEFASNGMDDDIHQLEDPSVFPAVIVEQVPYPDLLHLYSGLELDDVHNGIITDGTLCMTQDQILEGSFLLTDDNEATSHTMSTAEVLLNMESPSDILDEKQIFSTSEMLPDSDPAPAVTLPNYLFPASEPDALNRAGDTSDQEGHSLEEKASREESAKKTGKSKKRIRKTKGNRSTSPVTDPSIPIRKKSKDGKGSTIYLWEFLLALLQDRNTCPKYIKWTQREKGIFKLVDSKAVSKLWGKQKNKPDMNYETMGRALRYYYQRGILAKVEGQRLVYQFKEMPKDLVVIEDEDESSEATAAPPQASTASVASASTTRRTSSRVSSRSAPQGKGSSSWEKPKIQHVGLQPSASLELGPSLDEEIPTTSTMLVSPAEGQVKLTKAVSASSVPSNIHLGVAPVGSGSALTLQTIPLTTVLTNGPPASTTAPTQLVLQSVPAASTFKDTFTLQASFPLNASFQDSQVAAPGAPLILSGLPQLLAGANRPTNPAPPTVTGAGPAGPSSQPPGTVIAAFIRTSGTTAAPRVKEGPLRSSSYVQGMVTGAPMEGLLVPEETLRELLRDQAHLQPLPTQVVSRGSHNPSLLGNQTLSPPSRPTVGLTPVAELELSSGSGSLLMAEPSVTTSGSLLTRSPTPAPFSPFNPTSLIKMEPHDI
Sequence of ELF1 (P32519 whole entry): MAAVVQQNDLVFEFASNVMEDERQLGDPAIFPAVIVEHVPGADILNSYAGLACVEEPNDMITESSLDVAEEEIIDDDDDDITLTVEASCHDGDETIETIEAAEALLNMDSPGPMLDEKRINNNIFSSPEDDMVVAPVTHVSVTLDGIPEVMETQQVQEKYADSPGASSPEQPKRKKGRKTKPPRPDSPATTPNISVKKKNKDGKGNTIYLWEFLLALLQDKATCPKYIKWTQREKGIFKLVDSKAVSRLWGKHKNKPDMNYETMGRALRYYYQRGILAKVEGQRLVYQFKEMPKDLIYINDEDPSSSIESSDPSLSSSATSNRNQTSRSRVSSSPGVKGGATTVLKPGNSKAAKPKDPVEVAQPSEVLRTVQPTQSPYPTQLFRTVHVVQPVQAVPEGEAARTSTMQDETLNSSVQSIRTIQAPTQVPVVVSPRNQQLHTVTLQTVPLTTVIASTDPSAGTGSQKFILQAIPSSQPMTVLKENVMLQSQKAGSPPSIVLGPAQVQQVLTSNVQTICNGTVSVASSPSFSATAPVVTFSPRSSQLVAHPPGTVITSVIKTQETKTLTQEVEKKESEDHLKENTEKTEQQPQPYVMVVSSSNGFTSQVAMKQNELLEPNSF
Sequence of HSF1 (Q00613 whole entry): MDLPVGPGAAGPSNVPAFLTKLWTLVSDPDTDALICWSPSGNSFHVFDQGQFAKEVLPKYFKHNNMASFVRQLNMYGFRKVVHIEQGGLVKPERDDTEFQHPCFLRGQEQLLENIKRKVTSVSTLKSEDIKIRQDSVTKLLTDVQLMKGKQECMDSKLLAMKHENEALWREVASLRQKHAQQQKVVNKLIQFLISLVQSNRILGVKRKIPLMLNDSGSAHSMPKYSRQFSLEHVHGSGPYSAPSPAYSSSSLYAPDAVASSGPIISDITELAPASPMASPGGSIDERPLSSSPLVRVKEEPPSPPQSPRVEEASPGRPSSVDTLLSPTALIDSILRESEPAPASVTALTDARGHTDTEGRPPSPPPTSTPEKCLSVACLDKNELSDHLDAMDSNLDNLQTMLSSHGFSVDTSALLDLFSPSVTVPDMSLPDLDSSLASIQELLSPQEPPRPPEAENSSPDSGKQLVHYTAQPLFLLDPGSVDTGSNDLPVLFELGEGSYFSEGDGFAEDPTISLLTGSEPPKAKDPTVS
Sequence of SPIB (Q01892 whole entry): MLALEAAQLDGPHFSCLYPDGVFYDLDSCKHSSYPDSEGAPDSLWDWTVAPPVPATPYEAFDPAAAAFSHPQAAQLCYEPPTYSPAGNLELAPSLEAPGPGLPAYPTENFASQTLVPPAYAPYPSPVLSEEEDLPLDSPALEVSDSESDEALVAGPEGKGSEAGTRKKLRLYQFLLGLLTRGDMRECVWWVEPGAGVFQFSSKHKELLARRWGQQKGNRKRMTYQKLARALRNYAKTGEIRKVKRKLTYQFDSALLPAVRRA
Sequence of ETV1 (P50549 whole entry): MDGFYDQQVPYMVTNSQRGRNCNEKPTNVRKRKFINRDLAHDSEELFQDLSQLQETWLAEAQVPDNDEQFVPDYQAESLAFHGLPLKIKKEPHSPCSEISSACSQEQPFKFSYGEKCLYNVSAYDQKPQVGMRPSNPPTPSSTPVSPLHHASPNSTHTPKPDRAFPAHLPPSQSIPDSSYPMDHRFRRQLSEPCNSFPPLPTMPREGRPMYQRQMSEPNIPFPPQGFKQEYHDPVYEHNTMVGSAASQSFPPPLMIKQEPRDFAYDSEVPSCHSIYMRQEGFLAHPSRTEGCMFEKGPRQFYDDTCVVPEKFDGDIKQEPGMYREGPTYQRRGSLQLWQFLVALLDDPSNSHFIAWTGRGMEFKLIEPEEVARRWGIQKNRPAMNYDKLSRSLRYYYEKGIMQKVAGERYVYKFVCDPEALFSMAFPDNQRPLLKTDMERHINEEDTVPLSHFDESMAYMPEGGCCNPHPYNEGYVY
Sequence of ETV5 (P41161 whole entry): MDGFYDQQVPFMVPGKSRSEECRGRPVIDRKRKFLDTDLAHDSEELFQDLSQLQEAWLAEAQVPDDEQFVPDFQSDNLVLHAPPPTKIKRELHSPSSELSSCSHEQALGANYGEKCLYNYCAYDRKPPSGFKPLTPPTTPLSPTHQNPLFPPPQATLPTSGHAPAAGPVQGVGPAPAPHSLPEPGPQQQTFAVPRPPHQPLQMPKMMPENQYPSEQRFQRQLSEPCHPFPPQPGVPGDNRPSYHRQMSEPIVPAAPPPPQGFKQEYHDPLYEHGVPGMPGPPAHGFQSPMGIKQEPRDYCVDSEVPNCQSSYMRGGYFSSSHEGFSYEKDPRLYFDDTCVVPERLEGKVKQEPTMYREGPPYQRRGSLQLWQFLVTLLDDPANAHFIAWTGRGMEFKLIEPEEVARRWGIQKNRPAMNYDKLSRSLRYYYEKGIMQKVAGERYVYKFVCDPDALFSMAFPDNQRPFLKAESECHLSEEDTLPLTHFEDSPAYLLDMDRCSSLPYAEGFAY
Sequence of CRX (O43186 whole entry): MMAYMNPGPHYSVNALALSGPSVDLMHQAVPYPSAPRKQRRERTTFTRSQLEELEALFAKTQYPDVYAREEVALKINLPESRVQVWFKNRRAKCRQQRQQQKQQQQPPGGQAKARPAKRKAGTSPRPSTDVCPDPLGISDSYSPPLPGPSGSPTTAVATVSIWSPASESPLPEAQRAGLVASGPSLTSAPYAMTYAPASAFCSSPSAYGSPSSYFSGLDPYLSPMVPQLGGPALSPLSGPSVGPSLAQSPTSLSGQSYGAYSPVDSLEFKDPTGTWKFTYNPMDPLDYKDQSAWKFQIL

For the sequence TAGATT, the binding signal in the test with FLI1 is 1.17 fold enrichment (6-mer frequency, TF over GST control); with ELK1 it was 1.2 fold enrichment (6-mer frequency, TF over GST control); with GABPA, 1.18 fold enrichment (6-mer frequency, TF over GST control); in the test with ERG, 1.2 fold enrichment (6-mer frequency, TF over GST control); with ELF1, 1.17 fold enrichment (6-mer frequency, TF over GST control); with EHF it was 1.24 fold enrichment (6-mer frequency, TF over GST control). In addition, the binding signal was 1.16 fold enrichment (6-mer frequency, TF over GST control) with SPI1; 1.24 fold enrichment (6-mer frequency, TF over GST control) with SPIB; 1.14 fold enrichment (6-mer frequency, TF over GST control) with FEV; 1.12 fold enrichment (6-mer frequency, TF over GST control) with ETV5; 2.19 fold enrichment (6-mer frequency, TF over GST control) in the test with HSF1; 1.28 fold enrichment (6-mer frequency, TF over GST control) with SPIC. In addition, the binding signal with ELF4 was 1.19 fold enrichment (6-mer frequency, TF over GST control); with ELK4, 1.29 fold enrichment (6-mer frequency, TF over GST control); with ETV2, 1.13 fold enrichment (6-mer frequency, TF over GST control); with ELF3 it was 1.07 fold enrichment (6-mer frequency, TF over GST control); with CRX, 2.29 fold enrichment (6-mer frequency, TF over GST control); with ETV1, 1.22 fold enrichment (6-mer frequency, TF over GST control).

Values taken from publication PMC7862700, “An all-to-all approach to the identification of sequence-specific readers for epigenetic DNA modifications on cytosine”.
